Source: PubChem BioAssay AID2280 (The Scripps Research Institute Molecular Screening Center, 2010)
The campaign covered roughly 320,000 compounds. About 1,400 (0.44%) were called active.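 How the source made its calls: active means percent inhibition above a per-plate cutoff, the plate mean of test compounds plus 3 SD (cut at about 30% in these data); inactive means the rest.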 The list comes from a sample in which actives are over-represented; it also holds similar structures and randomly drawn compounds.

Each compound was assayed against Female germline-specific tumor suppressor gld-1 (Caenorhabditis elegans) (UniProt Q17339) (assay: GLD-1/TGE RNA complex disruptors, primary screen, biochemical, fluorescence polarization (AID 2280;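 further: 0% = DMSO wells with GLD-1 and probe and 100% = wells lacking GLD-1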)). Conditions: purified GLD-1 + fluorescein TGE RNA, at 5.96 µM, stronger effect = higher value.
Female germline-specific tumor suppressor gld-1 (Caenorhabditis elegans), sequence (Q17339 whole entry, looked up): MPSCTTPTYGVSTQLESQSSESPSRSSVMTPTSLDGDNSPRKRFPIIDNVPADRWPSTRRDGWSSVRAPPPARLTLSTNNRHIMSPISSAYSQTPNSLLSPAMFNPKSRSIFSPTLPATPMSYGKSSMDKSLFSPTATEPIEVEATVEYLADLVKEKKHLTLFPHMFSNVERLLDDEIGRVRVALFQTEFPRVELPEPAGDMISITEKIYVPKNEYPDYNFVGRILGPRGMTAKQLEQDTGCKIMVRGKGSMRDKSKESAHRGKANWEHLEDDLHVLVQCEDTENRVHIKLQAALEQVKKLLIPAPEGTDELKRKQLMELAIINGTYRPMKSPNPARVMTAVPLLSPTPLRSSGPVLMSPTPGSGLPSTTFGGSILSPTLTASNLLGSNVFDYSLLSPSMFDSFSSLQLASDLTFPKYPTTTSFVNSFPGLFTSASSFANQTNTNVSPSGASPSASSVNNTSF

inhibition, active:
CC/C(C)=N/Nc1nc2sc3c(c2c(=O)[nH]1)CC(C)(C)OC3 62.3%
CCOC(=O)c1cc2n(c1N)-c1ccccc1C2=O 117%
Cc1nn(Cc2ccccc2)c(C)c1CNC(=O)c1ccc(F)c(S(=O)(=O)N2CCOCC2)c1 103%
Nc1ccc2nc3c(=O)[nH]c(=S)[nH]c3nc2c1 172%
Cc1ccc(S(=O)(=O)C(C#N)c2nc3ccccc3nc2N2CCCC2)cc1C (centres undefined) 54.9%
COCCOC(=O)c1sc(=S)n(CCOC)c1N 65.8%
CN1C(=O)c2cccc3c(N)ccc(c23)C1=O 198%
Cc1ccc(C)c(S(=O)(=O)N2CCN(C(=O)Nc3ccccc3)CC2)c1 34.2%
COc1ccc(Nc2ccc([N+](=O)[O-])cn2)cn1 44.7%
NS(=O)(=O)c1ccc(NC(=O)COC(=O)c2c3c(nc4ccccc24)/C(=C\c2ccc4c(c2)OCO4)CCC3)cc1 105%
Cc1ccccc1Nc1nc(N)nc(CSc2nnc3ccccn23)n1 35.3%
O=c1cc(CO)oc(C(Nc2cccc(C(F)(F)F)c2)c2ccccn2)c1O (centres undefined) 75.6%
COc1ccc(-c2onc3ccc(C(C)=O)cc23)cc1 169%
COC(=O)CCCC1=CC2=CC(=O)C(C)(OC(=O)c3cccs3)C(=O)C2=CN1c1cccc(C#N)c1 (centres undefined) 38.1%
COc1cc(C(=O)NCc2ccc3c(c2)cc(C)n3C)cc(OC)c1OC 34.8%

inhibition, inactive:
COc1cccc(-c2nc(CS(=O)CC(=O)NCc3ccc(F)cc3)c(C)o2)c1 (centres undefined) -0.05%
Oc1[nH]c2ccc(Br)cc2c1N=Nc1nn[nH]n1 9.48%
Cc1ccc(CNC(=O)c2ccc3c(c2)S(=O)(=O)c2ccccc2C3=O)cc1 -2.48%
O=C(CSc1ccc2nnc(-c3ccccc3)n2n1)N1CCCc2ccccc21 -1.09%
CC(C)c1ccc(C2C(C(=O)c3ccco3)=C(O)C(=O)N2CC2CCCO2)cc1 (centres undefined) 4.96%
O=[N+]([O-])c1cc(S(=O)(=O)Nc2cccc(Cl)c2)ccc1N=Nc1c(O)[nH]c2ccccc12 0.17%
CCN(C[C@H]1N[C@@](CC)(C(=O)OC)[C@H]2C(=O)N(C)C(=O)[C@@H]12)C(=O)Nc1ccc(F)cc1 1.26%
C[C@H]1CN([C@@H](C)CO)C(=O)Cc2cc(NS(C)(=O)=O)ccc2O[C@@H]1CN(C)CC1CC1 0.15%
COC(=O)c1sc(-c2ccc(C(C)(C)C)cc2)cc1NC(=O)/C=C/C(=O)O -0.27%
COc1ccc(C2=CC(c3cccc(OC)c3)n3nnnc3N2)cc1 (centres undefined) 14.6%
CC(=O)Nc1ccccc1Sc1ccc2c3c(cccc13)C(=O)N(c1ccc(C)cc1)C2=O 0.24%
COc1ccc(/C=C(\C#N)c2c[nH]c3ccccc23)cc1 8.67%
O=C1c2ccccc2C(=O)c2c1cccc2N1CCN(C/C=C/c2ccccc2)CC1 9.38%
COc1ccc(CCN2C(=O)CC(N3CCC(C(N)=O)CC3)C2=O)cc1OC (centres undefined) 1.78%
CCN(CC(=O)Nc1ccccc1OC)C(=O)CC1CC2CCC1C2 (centres undefined) -0.14%
COc1ccc(C(=O)CN2C(=O)NC3(CCc4ccccc43)C2=O)c(OC)c1 (centres undefined) 0.18%
COc1ccc(Cl)cc1NC(=O)C(C)N1CCc2ccccc21 (centres undefined) -0.08%
O=C(Nc1ccccc1C(=O)O)c1ccc(N2C(=O)C3CC=CCC3C2=O)cc1 (centres undefined) 3.32%
O=c1cc(CO)oc(C(Nc2cccc([N+](=O)[O-])c2)c2ccccn2)c1O (centres undefined) 25.3%
CC(c1cccnc1)N(CCN(C)C)C(=O)Nc1ccc(Cl)c(Cl)c1 (centres undefined) -1.61%
COC1=C(N2CCOCC2)C(=O)c2ccccc2C1=O 5.26%
CC(=O)c1nnn(-c2ccc(Cl)cc2C#N)c1C 2.27%
COc1ccccc1CNS(=O)(=O)CC12CCC(CC1=O)C2(C)C (centres undefined) -1.89%
O=C(NCC(c1cccs1)N1CCOCC1)c1cc(Cl)ccc1[N+](=O)[O-] (centres undefined) 1.88%
COc1ccc(Cc2nnc(N/N=C/c3ccccc3O)[nH]c2=O)cc1OC 2.1%
N#C/C(=C\c1ccccc1C(F)(F)F)C(=O)Nc1ccccc1F 0.78%
O=S(=O)(c1ccc(-c2ccno2)s1)N1CCCCC1 0.96%
Cn1nc(-c2ccccc2)c(CSc2cccc(Cl)c2)c1Cl 3.82%
COc1cc(NC(=O)COC(=O)c2ccc([N+](=O)[O-])s2)cc(OC)c1OC 4.4%
Cc1ccc(NC(=S)NC(=O)c2ccc(-c3ccccc3)cc2)cc1 -3.26%
CCOC(=O)c1c(N)nn(C(=O)c2ccccc2)c1-c1ccccc1 7.39%
COc1ccc2[nH]c(=O)c(CN(Cc3cccnc3)S(=O)(=O)c3ccccc3F)cc2c1 8.84%
CCCCN(C(=O)CSCC(=O)Nc1ccc(OC)cc1)c1c(N)n(CCC)c(=O)[nH]c1=O 4.96%
N#CCCN(C(=O)COC(=O)c1ccc2c(c1)OCCO2)c1ccccc1 0.3%
C=CCN1C=C2C(=O)C(C)(OC(=O)CCc3ccccc3)C(=O)C=C2C=C1c1ccc(C#N)cc1 (centres undefined) 18.7%
COc1cccc(-n2c(SCC(=O)NC3CCS(=O)(=O)C3)nc3ccccc3c2=O)c1 (centres undefined) 1.53%
COc1ccccc1C(=O)Nc1nc2nc(-c3ccccc3)cc(=O)n2[nH]1 0.62%
O=C(COC(=O)c1ccc(F)cc1)Nc1ccc2c(c1)OCO2 0.03%
CSc1ccccc1NC(=O)C(C)N1C(=O)c2ccccc2S1(=O)=O (centres undefined) -0.85%
COCCn1c(N)c(N(Cc2ccccc2)C(=O)C2CCCCC2)c(=O)[nH]c1=O 7.47%
CCCCC1=CC2=CC(=O)C(C)(OC(=O)CC)C(=O)C2=CN1CCCOC(C)C (centres undefined) 22.9%
Cc1ccccc1Nc1nc(N)nc(CN2CCN(c3ccccn3)CC2)n1 2.81%
O=C(NCCN1CCOCC1)[C@H](Cc1ccccc1)N1C(=O)c2ccccc2C1=O 5.89%
COc1ccc(OCCCn2cccc2/C=C2/C(=N)N3OC(C)=CC3=NC2=O)cc1 3.29%
COC(=O)C1CCN(C(=O)c2cc(=O)[nH]c3ccccc23)CC1 4.47%
N#CCc1ccc(NC(=O)c2ccccc2C(=O)Nc2ccc(CC#N)cc2)cc1 -0.7%
O=C(Nc1cccc(F)c1)N1C2CCC1CC(O)(c1cccnc1)C2 (centres undefined) -5.02%
O=C(COC(=O)C1CC2CCCC(C1)C2=O)NC(=O)c1ccccc1 (centres undefined) 0.04%
Cc1ccc(CNC(=O)CC(NC(=O)c2ccccc2)c2ccccc2)cc1 (centres undefined) 6.67%
COC(=O)C1=C(NC(=O)C(C)(C)C)CCS1 5.48%
CSc1cccc(NC(=O)CN2C(=O)COc3ccc(S(=O)(=O)N4CCOCC4)cc32)c1 -0.09%
O=C(O)c1ccc2c3c(cccc13)C(=O)N(OS(=O)(=O)c1ccccc1)C2=O 13.8%
C/C(=N\N=C(N)N)c1ccc(Cl)cc1 -0.39%
CCOc1ccc(NC(=O)c2cccc3c2C(=O)N(CC2CCCO2)C3)cc1 (centres undefined) 2.1%
CCOC(=O)N1CCN(Cc2nnc(-c3ccccc3Cl)o2)CC1 -10.5%
CC(=O)Nc1nc2ccccc2n1Cc1ccc(C)cc1 0.42%
Cc1ccc(C(=O)NC(=S)Nc2ccccc2C)cc1 -1.38%
O=C(CCc1ccccc1)Nc1ccc(NC(=O)C2CC2)nc1 8.07%
COc1ccc(OCCCC(=O)Nc2cccc(S(=O)(=O)N3CCCCCC3)c2)cc1 6.95%
CCOC(=O)c1cc(C#N)c(N2CCCCC2)nc1-c1ccccc1 -3.77%
CCOC(=O)c1nc(Nc2ccc(C(=O)OC)cc2)c2ccccc2n1 -1.24%
CC1CCN(c2c(NCc3ccc(C(=O)NCc4ccccc4)cc3)c(=O)c2=O)CC1 -1.64%
CC(C(=O)NCC1CCCCC1)N(C)Cc1cccc(Cl)c1 (centres undefined) 4.56%
CC(C)(C)C(=O)CSc1ccc(S(=O)(=O)N2CCCC2)cn1 4.63%
Cc1oc2c(c1C(=O)N1CCOCC1)C(=O)c1ccccc1C2=O -4.37%
COc1cccc(NC(=S)N(CCc2c(C)[nH]c3ccccc23)Cc2ccco2)c1 2.83%
O=C1CN(C(=O)COC(=O)c2cnc(Cl)c(Cl)c2)c2ccccc2N1 6.14%
COc1ccc(CNC(=O)Cc2ccc(-c3ccccc3)cc2)cc1OC 11.5%
COc1ccc(C)cc1NC(=S)Nc1ccccc1SC -6.51%
CC/C(=N/Nc1ccccc1)c1cnnc(SC)n1 2.17%
COC(=O)C1=CN(Cc2ccc(OC)cc2)C=C(C(=O)OC)C1c1ccc(O)c(OC)c1 4.18%
O=C1c2cccc(OCC(=O)N3N=C(c4cccs4)CC3c3ccc(F)cc3)c2CCN1Cc1ccccc1 (centres undefined) -0.98%
Cc1sc2ncnc(SCC(=O)Nc3ccc(CN4CCCC4)cc3)c2c1C -0.9%
O=C(CN1CCN(Cc2ccc(F)cc2Cl)C1=O)NCc1cccs1 5.83%
